# Laboratory results published in publication PMC7862700, “An all-to-all approach to the identification of sequence-specific readers for epigenetic DNA modifications on cytosine”.
# How the values were obtained:
# Assay in all cases: DAPPL (digital affinity profiling via proximity ligation, sequencing); 10 mM Tris-HCl pH 7.5, 50 mM NaCl, 1 mM DTT, 4% glycerol, room temperature, 30 min; GST-TFs on glutathione beads, 16-mer random dsDNA library, 0.1% formaldehyde crosslink after washing; high values mean tight binding
# FEV = molecular target: T1, FEV (Homo sapiens, UniProt Q99581 1-238); settings: protein: recombinant; tags: N-terminal GST; dsDNA, one strand shown
# T1 sequence: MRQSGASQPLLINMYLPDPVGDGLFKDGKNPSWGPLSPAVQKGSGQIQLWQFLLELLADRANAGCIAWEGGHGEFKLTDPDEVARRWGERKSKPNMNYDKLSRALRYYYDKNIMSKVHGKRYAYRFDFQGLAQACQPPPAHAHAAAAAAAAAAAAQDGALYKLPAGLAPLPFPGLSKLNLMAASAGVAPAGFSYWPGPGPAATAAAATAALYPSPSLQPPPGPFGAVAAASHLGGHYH
# Method in brief: (§1)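 Human transcription factors were made in yeast as GST fusions, captured on glutathione beads and barcoded with DNA. With a tag-only sample included, the pool was incubated with 200 nmole of a random double-stranded 16-mer DNA library in Tris/NaCl/DTT/glycerol buffer at room temperature for 30 min, then crosslinked with 0.1% formaldehyde after washing, ligated by proximity, amplified and sequenced. For binding signal, each hexamer's read frequency for a factor is divided by its frequency for the tag-only sample.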
# ETV5 = ETV5 (Homo sapiens, UniProt P41161 1-510); settings: protein: recombinant; tags: N-terminal GST; dsDNA, one strand shown
# Method in brief: as §1
# HSF1 = HSF1 (Homo sapiens, UniProt Q00613 1-529); settings: protein: recombinant; tags: N-terminal GST; chain copies: 3; dsDNA, one strand shown
# Method in brief: as §1
# SPIC = molecular target: T2, SPIC (Homo sapiens, UniProt Q8N5J4 1-248); settings: protein: recombinant; tags: N-terminal GST; dsDNA, one strand shown
# T2 sequence: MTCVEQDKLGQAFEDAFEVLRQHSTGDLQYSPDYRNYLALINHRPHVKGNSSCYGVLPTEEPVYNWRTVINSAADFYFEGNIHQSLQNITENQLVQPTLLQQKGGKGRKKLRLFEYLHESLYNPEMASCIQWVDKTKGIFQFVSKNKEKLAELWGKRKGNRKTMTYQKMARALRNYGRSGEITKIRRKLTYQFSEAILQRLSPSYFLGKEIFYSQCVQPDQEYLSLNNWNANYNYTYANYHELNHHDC
# Method in brief: as §1
# ELF4 = ELF4 (Homo sapiens, UniProt Q99607 1-663); settings: protein: recombinant; tags: N-terminal GST; dsDNA, one strand shown
# Method in brief: as §1
# ELK4 = molecular target: T3, ELK4 (Homo sapiens, UniProt P28324-2 1-405); settings: protein: recombinant; tags: N-terminal GST; dsDNA, one strand shown
# T3 sequence: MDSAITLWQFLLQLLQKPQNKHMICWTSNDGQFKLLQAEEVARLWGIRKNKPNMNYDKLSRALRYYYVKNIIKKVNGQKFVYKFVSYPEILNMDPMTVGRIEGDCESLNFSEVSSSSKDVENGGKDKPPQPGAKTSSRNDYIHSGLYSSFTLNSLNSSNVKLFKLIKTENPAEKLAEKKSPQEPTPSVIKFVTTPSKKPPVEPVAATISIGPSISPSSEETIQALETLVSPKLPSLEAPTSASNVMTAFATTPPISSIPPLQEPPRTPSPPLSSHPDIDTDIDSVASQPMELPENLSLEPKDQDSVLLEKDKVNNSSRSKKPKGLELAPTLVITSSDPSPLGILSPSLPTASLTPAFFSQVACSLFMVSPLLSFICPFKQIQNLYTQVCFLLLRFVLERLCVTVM
# Method in brief: as §1
# ETV2 = molecular target: T4, ETV2 (Homo sapiens, UniProt O00321 1-342); settings: protein: recombinant; tags: N-terminal GST; dsDNA, one strand shown
# T4 sequence: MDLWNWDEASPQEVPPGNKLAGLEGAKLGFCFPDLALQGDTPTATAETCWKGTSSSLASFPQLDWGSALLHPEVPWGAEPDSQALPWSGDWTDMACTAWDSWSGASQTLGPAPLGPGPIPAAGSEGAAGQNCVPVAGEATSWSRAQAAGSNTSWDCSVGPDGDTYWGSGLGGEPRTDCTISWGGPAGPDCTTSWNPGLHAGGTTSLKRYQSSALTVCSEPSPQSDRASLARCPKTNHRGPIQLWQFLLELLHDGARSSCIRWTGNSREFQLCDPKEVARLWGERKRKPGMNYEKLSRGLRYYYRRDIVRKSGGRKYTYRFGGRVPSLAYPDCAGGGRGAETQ
# Method in brief: as §1
# ELF3 = molecular target: T5, ELF3 (Homo sapiens, UniProt P78545 1-371); settings: protein: recombinant; tags: N-terminal GST; dsDNA, one strand shown
# T5 sequence: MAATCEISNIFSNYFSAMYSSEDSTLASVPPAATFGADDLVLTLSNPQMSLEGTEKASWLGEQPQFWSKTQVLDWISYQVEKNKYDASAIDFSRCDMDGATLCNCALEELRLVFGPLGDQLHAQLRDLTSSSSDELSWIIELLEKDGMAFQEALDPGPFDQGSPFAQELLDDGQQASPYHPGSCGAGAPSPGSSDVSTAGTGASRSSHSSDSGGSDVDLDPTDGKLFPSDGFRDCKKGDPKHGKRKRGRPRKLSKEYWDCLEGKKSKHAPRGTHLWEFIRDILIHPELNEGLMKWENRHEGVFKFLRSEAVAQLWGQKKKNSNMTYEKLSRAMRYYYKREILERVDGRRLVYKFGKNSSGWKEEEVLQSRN
# Method in brief: as §1
# CRX = CRX (Homo sapiens, UniProt O43186 1-299); settings: protein: recombinant; tags: N-terminal GST; dsDNA, one strand shown
# Method in brief: as §1
# ETV1 = ETV1 (Homo sapiens, UniProt P50549 1-477); settings: protein: recombinant; tags: N-terminal GST; dsDNA, one strand shown
# Method in brief: as §1
# ERF = molecular target: T6, ERF (Homo sapiens, UniProt P50548 1-548); settings: protein: recombinant; tags: N-terminal GST; dsDNA, one strand shown
# T6 sequence: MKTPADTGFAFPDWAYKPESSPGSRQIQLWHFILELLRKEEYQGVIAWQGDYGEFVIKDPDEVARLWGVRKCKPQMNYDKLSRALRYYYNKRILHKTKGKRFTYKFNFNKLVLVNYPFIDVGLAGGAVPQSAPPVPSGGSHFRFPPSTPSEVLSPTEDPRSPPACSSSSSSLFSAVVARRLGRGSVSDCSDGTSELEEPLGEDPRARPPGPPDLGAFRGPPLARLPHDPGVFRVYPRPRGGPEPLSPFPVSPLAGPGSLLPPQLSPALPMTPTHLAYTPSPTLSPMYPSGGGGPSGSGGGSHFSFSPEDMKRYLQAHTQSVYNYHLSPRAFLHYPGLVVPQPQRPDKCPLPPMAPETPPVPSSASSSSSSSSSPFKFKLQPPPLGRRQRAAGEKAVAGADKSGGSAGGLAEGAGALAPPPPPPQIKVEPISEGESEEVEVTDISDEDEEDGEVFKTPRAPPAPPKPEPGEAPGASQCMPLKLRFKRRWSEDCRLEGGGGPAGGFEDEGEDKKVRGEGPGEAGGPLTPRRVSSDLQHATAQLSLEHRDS
# Method in brief: as §1
# ETV3L = molecular target: T7, ETV3L (Homo sapiens, UniProt Q6ZN32 1-361); settings: protein: recombinant; tags: N-terminal GST; dsDNA, one strand shown
# T7 sequence: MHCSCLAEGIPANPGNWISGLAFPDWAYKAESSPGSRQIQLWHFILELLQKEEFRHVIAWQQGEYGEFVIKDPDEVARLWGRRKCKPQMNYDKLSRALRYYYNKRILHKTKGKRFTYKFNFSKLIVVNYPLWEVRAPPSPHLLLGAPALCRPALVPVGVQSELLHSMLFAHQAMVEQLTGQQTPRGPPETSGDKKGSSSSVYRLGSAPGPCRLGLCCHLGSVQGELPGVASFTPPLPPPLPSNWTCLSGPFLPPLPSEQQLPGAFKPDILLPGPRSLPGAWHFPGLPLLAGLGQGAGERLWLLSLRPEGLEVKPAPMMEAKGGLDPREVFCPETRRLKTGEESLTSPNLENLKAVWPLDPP
# Method in brief: as §1
# ETS2 = molecular target: T8, ETS2 (Homo sapiens, UniProt P15036 1-469); settings: protein: recombinant; tags: N-terminal GST; dsDNA, one strand shown
# T8 sequence: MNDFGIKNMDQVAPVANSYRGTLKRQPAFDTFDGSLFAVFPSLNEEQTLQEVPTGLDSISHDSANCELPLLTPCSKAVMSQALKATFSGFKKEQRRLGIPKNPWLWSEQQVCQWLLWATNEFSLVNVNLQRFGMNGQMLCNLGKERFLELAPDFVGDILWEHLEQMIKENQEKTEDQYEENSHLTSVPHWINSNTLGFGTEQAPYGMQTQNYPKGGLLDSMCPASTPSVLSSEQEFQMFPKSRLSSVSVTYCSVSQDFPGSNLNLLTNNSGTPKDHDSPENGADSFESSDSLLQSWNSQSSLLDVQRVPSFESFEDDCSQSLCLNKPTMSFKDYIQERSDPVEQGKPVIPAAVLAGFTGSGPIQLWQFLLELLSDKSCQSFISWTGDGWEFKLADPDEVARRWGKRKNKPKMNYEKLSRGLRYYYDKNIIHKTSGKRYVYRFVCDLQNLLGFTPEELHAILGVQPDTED
# Method in brief: as §1
# SPDEF = molecular target: T9, SPDEF (Homo sapiens, UniProt O95238 1-335); settings: protein: recombinant; tags: N-terminal GST; dsDNA, one strand shown
# T9 sequence: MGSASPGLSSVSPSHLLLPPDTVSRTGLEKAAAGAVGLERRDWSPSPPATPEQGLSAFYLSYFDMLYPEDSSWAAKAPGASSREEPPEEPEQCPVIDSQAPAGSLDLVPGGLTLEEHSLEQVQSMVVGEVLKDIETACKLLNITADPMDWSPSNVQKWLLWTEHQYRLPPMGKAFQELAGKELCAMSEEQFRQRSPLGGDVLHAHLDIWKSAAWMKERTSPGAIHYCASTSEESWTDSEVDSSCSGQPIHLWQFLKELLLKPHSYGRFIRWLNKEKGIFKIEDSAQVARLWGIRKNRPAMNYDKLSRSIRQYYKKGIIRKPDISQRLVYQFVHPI
# Method in brief: as §1
# ETV7 = molecular target: T10, ETV7 (Homo sapiens, UniProt Q9Y603 1-341); settings: protein: recombinant; tags: N-terminal GST; dsDNA, one strand shown
# T10 sequence: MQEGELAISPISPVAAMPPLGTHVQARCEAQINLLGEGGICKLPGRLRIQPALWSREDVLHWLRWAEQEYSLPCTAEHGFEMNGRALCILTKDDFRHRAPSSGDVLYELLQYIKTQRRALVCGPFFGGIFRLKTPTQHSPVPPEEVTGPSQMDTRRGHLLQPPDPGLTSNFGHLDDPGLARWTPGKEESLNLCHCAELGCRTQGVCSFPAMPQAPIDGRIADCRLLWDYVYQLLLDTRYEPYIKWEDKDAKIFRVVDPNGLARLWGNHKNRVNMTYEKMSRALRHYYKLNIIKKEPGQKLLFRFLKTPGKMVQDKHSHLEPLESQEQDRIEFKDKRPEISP
# Method in brief: as §1
# ELF5 = molecular target: T11, ELF5 (Homo sapiens, UniProt Q9UKW6-2 1-255); settings: protein: recombinant; tags: N-terminal GST; dsDNA, one strand shown
# T11 sequence: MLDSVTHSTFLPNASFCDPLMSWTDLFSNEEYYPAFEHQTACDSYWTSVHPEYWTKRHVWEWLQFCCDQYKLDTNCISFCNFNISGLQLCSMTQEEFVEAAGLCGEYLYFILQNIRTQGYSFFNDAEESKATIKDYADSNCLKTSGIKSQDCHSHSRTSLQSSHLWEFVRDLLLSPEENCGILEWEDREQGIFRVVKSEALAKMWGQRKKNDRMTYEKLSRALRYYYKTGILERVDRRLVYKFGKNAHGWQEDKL
# Method in brief: as §1
# ETV3 = molecular target: T12, ETV3 (Homo sapiens, UniProt P41162-2 1-143); settings: protein: recombinant; tags: N-terminal GST; dsDNA, one strand shown
# T12 sequence: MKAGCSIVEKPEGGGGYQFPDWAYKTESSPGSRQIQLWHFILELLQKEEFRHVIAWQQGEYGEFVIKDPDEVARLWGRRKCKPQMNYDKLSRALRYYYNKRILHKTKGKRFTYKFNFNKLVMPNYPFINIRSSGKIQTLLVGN
# Method in brief: as §1
# ETV6 = ETV6 (Homo sapiens, UniProt P41212 1-452); settings: protein: recombinant; tags: N-terminal GST; dsDNA, one strand shown
# Method in brief: as §1
# ETV6, sequence (P41212 whole entry): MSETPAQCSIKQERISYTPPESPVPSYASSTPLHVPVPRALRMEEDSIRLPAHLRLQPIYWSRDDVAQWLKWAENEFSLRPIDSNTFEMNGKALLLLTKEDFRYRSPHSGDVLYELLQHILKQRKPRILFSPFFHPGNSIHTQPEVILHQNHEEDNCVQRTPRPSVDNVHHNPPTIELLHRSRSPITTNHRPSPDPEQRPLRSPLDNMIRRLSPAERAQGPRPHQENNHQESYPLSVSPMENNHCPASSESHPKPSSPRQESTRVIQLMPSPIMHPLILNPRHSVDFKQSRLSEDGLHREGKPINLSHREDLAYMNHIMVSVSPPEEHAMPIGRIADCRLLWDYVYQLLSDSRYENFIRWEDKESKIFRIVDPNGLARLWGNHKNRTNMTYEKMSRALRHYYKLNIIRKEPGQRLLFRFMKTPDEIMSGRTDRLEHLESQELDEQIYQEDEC
# ETV1, sequence (P50549 whole entry): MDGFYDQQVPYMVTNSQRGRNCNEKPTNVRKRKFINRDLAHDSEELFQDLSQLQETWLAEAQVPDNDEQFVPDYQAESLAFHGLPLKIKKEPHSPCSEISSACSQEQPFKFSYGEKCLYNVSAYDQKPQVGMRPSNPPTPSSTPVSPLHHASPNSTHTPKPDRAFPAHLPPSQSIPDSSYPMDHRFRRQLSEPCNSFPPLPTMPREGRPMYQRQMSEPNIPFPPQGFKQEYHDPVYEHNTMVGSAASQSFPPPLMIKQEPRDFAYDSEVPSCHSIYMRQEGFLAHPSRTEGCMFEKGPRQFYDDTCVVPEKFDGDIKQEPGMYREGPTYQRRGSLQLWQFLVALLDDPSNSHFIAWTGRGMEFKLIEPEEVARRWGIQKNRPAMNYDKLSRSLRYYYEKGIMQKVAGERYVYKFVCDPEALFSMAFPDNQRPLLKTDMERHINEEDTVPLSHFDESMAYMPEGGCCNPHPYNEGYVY
# ELF4, sequence (Q99607 whole entry): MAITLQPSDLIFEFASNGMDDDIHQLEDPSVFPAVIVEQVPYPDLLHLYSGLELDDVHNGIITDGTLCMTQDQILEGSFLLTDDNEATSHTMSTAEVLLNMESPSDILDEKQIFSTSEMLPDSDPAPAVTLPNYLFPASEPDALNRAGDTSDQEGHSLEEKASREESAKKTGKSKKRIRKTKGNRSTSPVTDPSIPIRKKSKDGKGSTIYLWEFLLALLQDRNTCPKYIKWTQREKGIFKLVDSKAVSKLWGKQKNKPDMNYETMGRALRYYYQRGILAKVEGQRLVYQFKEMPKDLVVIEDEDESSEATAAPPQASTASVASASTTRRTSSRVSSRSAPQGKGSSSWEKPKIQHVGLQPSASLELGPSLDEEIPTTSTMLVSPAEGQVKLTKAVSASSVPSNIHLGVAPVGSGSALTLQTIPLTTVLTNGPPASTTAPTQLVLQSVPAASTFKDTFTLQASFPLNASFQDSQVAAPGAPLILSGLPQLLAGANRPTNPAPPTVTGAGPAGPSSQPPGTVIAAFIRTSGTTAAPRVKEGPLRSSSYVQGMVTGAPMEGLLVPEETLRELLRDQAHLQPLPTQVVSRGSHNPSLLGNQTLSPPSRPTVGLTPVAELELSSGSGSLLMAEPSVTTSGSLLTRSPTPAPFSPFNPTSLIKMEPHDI
# CRX, sequence (O43186 whole entry): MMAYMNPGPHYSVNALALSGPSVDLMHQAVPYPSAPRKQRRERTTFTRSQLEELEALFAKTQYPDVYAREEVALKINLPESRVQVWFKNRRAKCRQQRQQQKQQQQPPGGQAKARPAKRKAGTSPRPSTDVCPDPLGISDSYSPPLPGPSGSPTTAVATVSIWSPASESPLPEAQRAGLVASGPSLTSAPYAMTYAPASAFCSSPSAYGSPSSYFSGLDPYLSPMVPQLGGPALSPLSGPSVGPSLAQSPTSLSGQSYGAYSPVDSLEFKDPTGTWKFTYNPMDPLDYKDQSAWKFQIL
# HSF1, sequence (Q00613 whole entry): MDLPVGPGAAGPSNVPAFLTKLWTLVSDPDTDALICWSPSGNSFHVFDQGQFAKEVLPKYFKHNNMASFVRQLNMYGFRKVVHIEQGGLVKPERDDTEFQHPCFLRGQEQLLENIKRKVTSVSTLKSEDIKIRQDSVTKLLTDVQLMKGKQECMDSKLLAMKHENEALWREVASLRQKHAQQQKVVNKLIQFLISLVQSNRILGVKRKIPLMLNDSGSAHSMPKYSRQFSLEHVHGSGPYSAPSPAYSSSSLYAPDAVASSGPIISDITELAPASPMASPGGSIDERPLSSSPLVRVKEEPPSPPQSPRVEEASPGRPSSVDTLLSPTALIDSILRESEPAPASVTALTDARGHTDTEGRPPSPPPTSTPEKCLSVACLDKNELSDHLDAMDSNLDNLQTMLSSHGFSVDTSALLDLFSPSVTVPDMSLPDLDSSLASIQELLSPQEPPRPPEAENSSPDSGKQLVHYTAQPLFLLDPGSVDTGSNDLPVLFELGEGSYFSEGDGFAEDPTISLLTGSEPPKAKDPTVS
# ETV5, sequence (P41161 whole entry): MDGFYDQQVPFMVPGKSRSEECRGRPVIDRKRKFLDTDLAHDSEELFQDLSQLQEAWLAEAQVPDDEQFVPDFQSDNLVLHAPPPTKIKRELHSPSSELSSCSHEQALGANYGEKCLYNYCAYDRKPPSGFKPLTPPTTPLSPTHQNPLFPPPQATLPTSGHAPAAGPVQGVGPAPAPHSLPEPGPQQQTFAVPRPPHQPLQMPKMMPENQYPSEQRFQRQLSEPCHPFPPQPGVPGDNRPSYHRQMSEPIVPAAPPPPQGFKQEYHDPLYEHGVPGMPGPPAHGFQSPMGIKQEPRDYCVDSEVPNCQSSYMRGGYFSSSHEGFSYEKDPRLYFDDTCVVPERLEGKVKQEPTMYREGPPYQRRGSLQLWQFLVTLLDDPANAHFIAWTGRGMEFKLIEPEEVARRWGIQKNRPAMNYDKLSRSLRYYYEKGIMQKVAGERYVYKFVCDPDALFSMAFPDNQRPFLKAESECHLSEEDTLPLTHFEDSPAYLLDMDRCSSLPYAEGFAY
sequence,measurement,setting,value
CAATCC,binding signal,FEV,"1.17 fold enrichment (6-mer frequency, TF over GST control)"
same,binding signal,ETV5,"1.12 fold enrichment (6-mer frequency, TF over GST control)"
same,binding signal,HSF1,"1.37 fold enrichment (6-mer frequency, TF over GST control)"
same,binding signal,SPIC,"1.11 fold enrichment (6-mer frequency, TF over GST control)"
same,binding signal,ELF4,"1.19 fold enrichment (6-mer frequency, TF over GST control)"
same,binding signal,ELK4,"1.19 fold enrichment (6-mer frequency, TF over GST control)"
same,binding signal,ETV2,"1.38 fold enrichment (6-mer frequency, TF over GST control)"
same,binding signal,ELF3,"1.3 fold enrichment (6-mer frequency, TF over GST control)"
same,binding signal,CRX,"1.6 fold enrichment (6-mer frequency, TF over GST control)"
same,binding signal,ETV1,"1.19 fold enrichment (6-mer frequency, TF over GST control)"
same,binding signal,ERF,"1.25 fold enrichment (6-mer frequency, TF over GST control)"
same,binding signal,ETV3L,"1.2 fold enrichment (6-mer frequency, TF over GST control)"
same,binding signal,ETS2,"1.22 fold enrichment (6-mer frequency, TF over GST control)"
same,binding signal,SPDEF,"1.4 fold enrichment (6-mer frequency, TF over GST control)"
same,binding signal,ETV7,"1.16 fold enrichment (6-mer frequency, TF over GST control)"
same,binding signal,ELF5,"1.21 fold enrichment (6-mer frequency, TF over GST control)"
same,binding signal,ETV3,"1.19 fold enrichment (6-mer frequency, TF over GST control)"
same,binding signal,ETV6,"1.22 fold enrichment (6-mer frequency, TF over GST control)"
